This test addresses Torsin-1A-interacting protein 2 (Homo sapiens) (UniProt Q8NFQ8). The test can be described thus: LULL1 binders on small-molecule microarray, primary screen, cell lysate, human LULL1 lysate, 635/667 nm fluorescence (AID 1092).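 Also: probe is lysate of COS7 cells overexpressing human LULL1; score merges per-feature 667 nm fluorescence with signal-to-noise.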 As to conditions: hLULL1 lysate binding, 635 nm fluorescence, higher = more signal.
Torsin-1A-interacting protein 2 (Homo sapiens), sequence (Q8NFQ8 whole entry, looked up): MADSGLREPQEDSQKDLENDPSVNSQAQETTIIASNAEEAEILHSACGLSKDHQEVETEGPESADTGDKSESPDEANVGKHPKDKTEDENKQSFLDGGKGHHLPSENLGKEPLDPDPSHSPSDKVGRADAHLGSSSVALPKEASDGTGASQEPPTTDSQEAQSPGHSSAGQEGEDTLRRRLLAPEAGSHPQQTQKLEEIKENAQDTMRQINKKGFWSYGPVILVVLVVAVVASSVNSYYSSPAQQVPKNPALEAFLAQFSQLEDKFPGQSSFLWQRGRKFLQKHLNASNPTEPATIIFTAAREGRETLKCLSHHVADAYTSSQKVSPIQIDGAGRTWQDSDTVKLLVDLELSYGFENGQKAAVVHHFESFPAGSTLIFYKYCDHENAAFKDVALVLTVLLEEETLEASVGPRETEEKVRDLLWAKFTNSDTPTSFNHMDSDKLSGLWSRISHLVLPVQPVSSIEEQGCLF
In turn, `COC(=O)[C@@]1(Cc2ccc(F)cc2)[C@H]2c3cc(C(=O)N(C)C)n(CCc4ccc(O)c(O)c4)c3C[C@H]2CN1C(=O)c1ccccc1` displayed a composite z-score of 2.56.

Turning to `[N-]=[N+]=Nc1ccccc1C[C@]1(C(=O)N2CCOCC2)N=C(c2ccc(OCCCO)cc2)O[C@H]1c1ccccc1N=[N+]=[N-]`, the composite z-score was 3.39.

Take `COCCOC(=O)N1C(=O)[C@@]2(c3cc(C#CCCO)ccc31)[C@H](c1ccc(OCCO)cc1)N1[C@H](c3ccccc3)[C@H](c3ccccc3)OC(=O)[C@H]1[C@@H]2C(=O)N1CCCCCCC1`: the composite z-score came out at 2.82.

The molecule `COC(=O)C(CC#Cc1ccc2c(c1)[C@]1(C(=O)N2)[C@H](c2ccc(OCCO)cc2)N2[C@H](c3ccccc3)[C@H](c3ccccc3)OC(=O)[C@H]2[C@@H]1C(=O)N1CCCCCCC1)C(=O)OC` came in with a composite z-score of 3.95.

In turn, `O=C1C[C@@](C(=O)O)(c2ccc([N+](=O)[O-])cc2)[C@@H](c2ccc(CO)cc2)N1C1CCCCC1` showed a composite z-score of 3.12.

Take `C=CC[C@]1(C(=O)NCC(O)CO)COC(c2ccc(OCCCO)cc2)=N1` (some centres undefined): the composite z-score is 2.15.

`C=C(COC)C(=O)CC[C@H](OC(=O)c1cccnc1)c1ccc(OCCO)cc1` showed a composite z-score of 1.48.

As for `C=CCNC(=O)[C@H]1[C@@H]2C(=O)O[C@@H](c3ccccc3)[C@@H](c3ccccc3)N2[C@@H](c2ccc(OCCO)cc2)[C@]12C(=O)Nc1ccccc12`, the composite z-score was determined as 3.36.

The molecule `C=CC1c2cc(O)c(OC)cc2CCN1C` (centres undefined) registered a composite z-score of 0.134.

For the molecule `CC1CC/C=C\[C@H]2OC34C=CCN(c5ccc(Cl)cc5)C(=O)[C@H]3N(CCCCCCO)C(=O)[C@]4(C)C2C(=O)O1` (some centres undefined), the composite z-score worked out at 0.995.

`CCCC=C(CCC)[C@@H](NC(=O)c1ccc(C(F)(F)F)cc1)c1ccc(C(F)(F)F)cc1` yielded a composite z-score of 3.26.

`Cc1ccccc1C(O)C1C=CC2C(=O)N(c3ccccc3)C(=O)C2N1Nc1ccccc1` (centres undefined): the composite z-score came to 3.42.

`CCOC(=O)C[C@H]1[C@H](OC(=O)c2ccccc2-c2ccccc2)[C@@H](NC(=O)c2ccc3ccccc3c2)c2cc(OCCCO)ccc2N1C(=O)Cc1ccc(OC)cc1` yielded a composite z-score of 0.276.

Regarding `COc1ccc(C(=O)Nc2ccc3c(c2)[C@@]2(O[C@H](CCO)[C@@H]([Si](C)(C)c4ccc(OC)cc4)[C@@H]2C)C(=O)N3Cc2ccccc2)cc1`, the composite z-score is 1.94.

In the case of `COCCOC(=O)N1C(=O)[C@@]2(c3cc(C#CCC(C(=O)OC)C(=O)OC)ccc31)[C@H](c1ccc(O)cc1)N1[C@H](c3ccccc3)[C@H](c3ccccc3)OC(=O)[C@H]1[C@@H]2C(=O)Nc1nc2ccccc2s1`, the composite z-score is 2.76.

Consider `C=C(COC)/C(=C/C[C@H](OC(C)=O)c1ccccc1OCCO)c1cc(C(=O)OC)ccc1OC`, for which the composite z-score was 1.76.

Take `O=C1[C@H]2C=C(I)[C@H](C[C@@H]2OCCCCCCO)[C@@]12CO2`: the composite z-score is -0.505.

`CCCCC(=C=CC[C@H](O)c1ccc(CO)o1)CCO`: the composite z-score is 1.59.

For the molecule `COc1ccccc1CN1C(=O)c2ccccc2[C@](Cc2ccccc2I)(C(=O)NCC(C)C)[C@@H]1c1ccc(CO)cc1`, the composite z-score stood at 2.11.

`C=CCC(OC(C)=O)[C@@H]1[C@@H](N(Cc2ccc(-c3ccccc3)cc2)C(=O)c2cccc3ccccc23)c2cc(OCCCO)ccc2N1C(=O)Cc1ccc(OC)cc1` (some centres undefined) had a composite z-score of -0.203.

As for `CC(C)N1C(=O)c2ccccc2[C@](C)(C(=O)NCC(F)(F)F)[C@@H]1c1ccc(CO)cc1`, the composite z-score was found to be 1.64.

`O=C1NC(=O)C2C1C=CC(C(O)c1ccc([N+](=O)[O-])cc1)N2Nc1ccccn1` (centres undefined): the composite z-score worked out at 0.307.

Turning to `CN1C(=O)C2C=CC(C(O)c3ccc(-c4ccccc4)s3)N(NC(=O)OC(C)(C)C)C2C1=O` (centres undefined), the composite z-score was 2.92.

Turning to `CN(C)CCCNC(=O)[C@@]1(C)c2ccccc2C(=O)N(Cc2ccc(OC(F)(F)F)cc2)[C@H]1c1ccc(CO)cc1`, the composite z-score is 1.53.

Turning to `COCCCNC(=O)[C@@]1(CCS(=O)(=O)c2ccccc2)COC(c2ccc(OCCCO)cc2)=N1`, the composite z-score stood at 3.67.

Turning to `COC(=O)[C@@]1(Cc2ccc(OC)cc2)[C@H]2c3cc(C(=O)N4CCCC4)n(Cc4ccc(C(F)(F)F)nc4)c3C[C@H]2CN1C(=O)c1ccccc1`, the composite z-score is 1.05.

As for `COC(=O)C(CC#Cc1ccc2c(c1)[C@]1(C(=O)N2)[C@H](c2ccccc2OCCO)N2[C@H](c3ccccc3)[C@H](c3ccccc3)OC(=O)[C@H]2[C@@H]1C(=O)N1CCc2cc(OC)c(OC)cc2C1)C(=O)OC`, the composite z-score came out at 3.01.

Molecule `COc1ccc(C(O)C2C=CC3C(=O)N(C)C(=O)C3N2N(c2ccccc2)c2ccccc2)cc1` (centres undefined) yielded a composite z-score of 2.18.

As to `COCCOC(=O)N1C(=O)[C@@]2(c3cc(C#CCC(C(=O)OC)C(=O)OC)ccc31)[C@H](C(=O)Nc1nc3ccccc3s1)[C@H]1C(=O)O[C@H](c3ccccc3)[C@H](c3ccccc3)N1[C@@H]2c1ccc(O)cc1`, the composite z-score was 2.51.
